# In PubChem BioAssay (NCI):
# The panel holds about 79,000 compounds, 15% with a hit somewhere; the sample as a whole holds those more often. A number with no mark means an inactive call. Activity calls are given as the source filed them. Rule as the data show it: active = growth inhibition above about 70%; inactive = the rest.
# Columns and labels:
# [1] = NCI Yeast Anticancer Drug Screen. Data for the rad50 strain (AID 155);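 also: 0% = growth of vehicle-only cultures of the same strain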; settings: S. cerevisiae rad50 strain growth inhibition, hits give high values
# Outline: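 Inhibition values express reduced yeast growth in compound-treated cultures relative to vehicle-treated controls.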
# [2] = NCI Yeast Anticancer Drug Screen. Data for the mec2-1 strain (AID 157); settings: S. cerevisiae mec2-1 strain, hits give high values
# Outline: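 Test agents were screened against the mec2-1 yeast strain, with defined DNA repair or cell cycle alteration. Growth was scored as inhibition against vehicle-only controls.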
# [3] = NCI Yeast Anticancer Drug Screen. Data for the sgs1 mgt1 strain (AID 161);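 also: 0% = growth of cultures given vehicle only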; settings: S. cerevisiae sgs1 mgt1 strain, hits give high values
# Outline: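 Read-out: growth inhibition vs vehicle controls. Cells: mutant yeast strain deficient in DNA damage repair.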
# [4] = NCI Yeast Anticancer Drug Screen. Data for the cln2 rad14 strain (AID 165);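 also: 0% = growth equal to vehicle treated cultures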; settings: S. cerevisiae cln2 rad14 strain, hits give high values
# Outline: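 Growth of compound-exposed yeast (cln2 rad14 genotype) measured and expressed as inhibition relative to vehicle.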
# [5] = NCI Yeast Anticancer Drug Screen. Data for the bub3 strain (AID 167); settings: S. cerevisiae bub3 mutant strain, hits give high values
# Outline: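 Steps: expose the mutant yeast strain to compound; grow alongside vehicle-treated cultures; measure growth; express inhibition against the vehicle cultures.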
# [6] = NCI Yeast Anticancer Drug Screen. Data for the mlh1 rad18 strain (AID 175); settings: S. cerevisiae mlh1 rad18 strain growth inhibition, hits give high values
# Outline: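 In this whole-cell yeast screen, a strain with altered DNA damage repair is challenged with compound, and its growth is measured against matched vehicle-treated controls.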
# [7] = at 5.0 µM (retest, dose inferred, filed as 0.5)
# [8] = at 50.0 µM (retest, dose inferred, filed as 5.0)
SMILES,"growth inhibition [1, 7]","growth inhibition [1, 8]",growth inhibition ([1]; at 50.0 µM),"growth inhibition [2, 7]","growth inhibition [2, 8]",growth inhibition ([2]; at 50.0 µM),"growth inhibition [3, 7]","growth inhibition [3, 8]",growth inhibition ([3]; at 50.0 µM),"growth inhibition [4, 7]","growth inhibition [4, 8]",growth inhibition ([4]; at 50.0 µM),"growth inhibition [5, 7]","growth inhibition [5, 8]",growth inhibition ([5]; at 50.0 µM),"growth inhibition [6, 7]","growth inhibition [6, 8]",growth inhibition ([6]; at 50.0 µM)
O=[N+]([O-])C1(CO)COC(CCc2ccccc2)OC1 (configuration not stated),-2%,5%,67.7%,0%,3%,78.2% (active),2%,5%,82.3% (active),2%,3%,97.5% (active),-2%,-3%,65.5%,0%,3%,98.4% (active)
Nc1ccccc1/C=C1/Sc2cc[nH]c2C1=O,2%,5%,4.9%,1%,-1%,5.55%,-2%,-5%,-15.8%,-1%,-3%,3.1%,15%,40%,83.8% (active),3%,10%,-9.8%
CC(C)(C)c1ccc(-n2c3nc(=O)n(-c4ccccc4C(F)(F)F)c(=O)c-3cc3ccccc32)cc1,13%,96% (active),59.1%,3%,99% (active),50%,10%,98% (active),61.1%,13%,97% (active),60.5%,8%,98% (active),47.1%,15%,98% (active),65.6%
O=c1c(O)c(-c2ccc(Cl)cc2)oc2cc(O)ccc12,4%,52%,88.7% (active),2%,86% (active),77.7% (active),1%,54%,89.7% (active),-7%,-2%,-9.3%,3%,51%,59.5%,7%,50%,91.5% (active)
Cc1nc(C(N)=S)sc1C(=O)CC(=O)C(=O)Nc1nc2ccccc2[nH]1,10%,-9%,-7.35%,11%,24%,23.1%,13%,-110%,-24.9%,7%,3%,2.85%,11%,-7%,1.75%,12%,25%,-42.5%
Cc1cc(C=Nc2ccccc2)c(O)c2ncccc12,19%,96% (active),98.8% (active),10%,95% (active),99.3% (active),15%,98% (active),94.9% (active),8%,98% (active),83.7% (active),0%,98% (active),99.1% (active),14%,99% (active),99.2% (active)
NSc1ccccn1,7%,74% (active),90.4% (active),9%,93% (active),93.5% (active),11%,79% (active),97.8% (active),29%,84% (active),89.7% (active),3%,92% (active),99% (active),4%,85% (active),96.7% (active)
COc1cc2c(cc1O)CCCCC2,4%,4%,41.1%,3%,-2%,-29.2%,1%,8%,6.9%,-2%,-7%,0%,-4%,0%,-7.5%,-3%,3%,43%
C[n+]1c(/C=C/c2ccccc2Cl)sc2ccccc21,83% (active),96% (active),97.2% (active),99% (active),99% (active),94.2% (active),52%,88% (active),98.2% (active),59%,92% (active),98.5% (active),98% (active),98% (active),89.5% (active),98% (active),98% (active),98.7% (active)
[Br][Pt+2][Br].[NH-]c1cccc(I)c1.[NH-]c1cccc(I)c1,2%,60%,39.5%,1%,31%,22.2%,8%,39%,30.8%,-1%,27%,12.6%,1%,-5%,3.25%,5%,81% (active),88.8% (active)
CCOc1ccccc1C(=O)Oc1cccc(C)c1,-7%,-1%,1.95%,-8%,-18%,-9.75%,-2%,12%,5.55%,-21%,32%,-5.2%,6%,-6%,11.8%,-19%,17%,18.9%
Nc1ncnc2nc[nH]c12.[Ag],98% (active),99% (active),99.3% (active),99% (active),100% (active),99.7% (active),97% (active),99% (active),99.7% (active),99% (active),99% (active),98.5% (active),99% (active),99% (active),99.5% (active),97% (active),99% (active),99.7% (active)
Oc1ccc2ccccc2c1/C=N\Sc1ccccc1,11%,99% (active),97.5% (active),18%,99% (active),99.3% (active),15%,99% (active),98.5% (active),7%,99% (active),41%,-2%,99% (active),98.1% (active),6%,99% (active),99% (active)
FC(F)(F)c1ccc(-c2ccc(OCCN3CCCC3)cc2)cc1,30%,50%,98.6% (active),13%,50%,99.5% (active),25%,88% (active),99.4% (active),28%,40%,99.1% (active),26%,62%,99.4% (active),29%,68%,99.3% (active)
O=C(O)CCCCCCCCC(=O)O.[Ag],99% (active),99% (active),90.2% (active),99% (active),99% (active),93% (active),100% (active),99% (active),93.8% (active),70% (active),99% (active),92.2% (active),99% (active),99% (active),92.5% (active),99% (active),99% (active),91.5% (active)
CN(C)C1CCC2C3CC=C4CC(OC=O)CCC4(C)C3CCC21C (configuration not stated),-1%,48%,71.2% (active),2%,42%,17.3%,2%,60%,65.5%,17%,83% (active),76.4% (active),0%,86% (active),48.8%,-11%,52%,45.7%
Fc1ccc(NC(=S)SCc2ccc(Cl)c(Cl)c2)cc1,4%,92% (active),98.1% (active),3%,91% (active),99% (active),0%,97% (active),98.8% (active),-3%,92% (active),98.3% (active),3%,90% (active),98.2% (active),0%,94% (active),98.8% (active)
OCc1ccc2c(c1)CC1(C2)Cc2cc3c(cc2C1O)CCC3 (configuration not stated),20%,41%,48.6%,18%,36%,42.4%,3%,22%,51.8%,5%,51%,47.4%,21%,59%,33.2%,20%,57%,71% (active)
O=[N+]([O-])c1cnc(F)c(Br)c1,99% (active),99% (active),99.1% (active),99% (active),100% (active),99.2% (active),99% (active),99% (active),99.2% (active),98% (active),99% (active),98.7% (active),99% (active),99% (active),99.1% (active),99% (active),99% (active),99.3% (active)
